# Reference: publication PMC7862700, “An all-to-all approach to the identification of sequence-specific readers for epigenetic DNA modifications on cytosine”
# What was measured:
# Test in all cases: DAPPL (digital affinity profiling via proximity ligation, sequencing); 10 mM Tris-HCl pH 7.5, 50 mM NaCl, 1 mM DTT, 4% glycerol, room temperature, 30 min; GST-TFs on glutathione beads, 16-mer random dsDNA library, 0.1% formaldehyde crosslink after washing; high values mean tight binding
# FLI1 = target: T1, FLI1 (Homo sapiens, UniProt Q01543 1-452); conditions: protein: recombinant; tags: N-terminal GST; dsDNA, one strand shown
# T1 sequence: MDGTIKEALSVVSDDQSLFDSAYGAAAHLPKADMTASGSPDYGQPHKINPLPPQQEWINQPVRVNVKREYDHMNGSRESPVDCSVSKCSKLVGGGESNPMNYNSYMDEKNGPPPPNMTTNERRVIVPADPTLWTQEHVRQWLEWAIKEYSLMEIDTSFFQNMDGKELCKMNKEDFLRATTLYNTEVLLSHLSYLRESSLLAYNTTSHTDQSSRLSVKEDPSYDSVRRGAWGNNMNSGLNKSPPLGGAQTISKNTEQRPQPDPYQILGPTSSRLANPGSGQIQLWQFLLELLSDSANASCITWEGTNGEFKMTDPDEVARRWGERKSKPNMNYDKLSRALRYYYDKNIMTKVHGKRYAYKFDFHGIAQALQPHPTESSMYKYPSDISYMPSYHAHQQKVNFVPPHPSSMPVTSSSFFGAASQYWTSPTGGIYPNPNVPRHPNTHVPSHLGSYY
# How it was run: (§1)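 Binding signal is each hexamer's read frequency for a factor divided by its frequency in the tag-only sample. The factors were GST-fused human transcription factors from yeast, captured on glutathione beads, DNA-barcoded and pooled with that sample. Pools were incubated with 200 nmole of a random double-stranded 16-mer DNA library in Tris/NaCl/DTT/glycerol buffer at room temperature for 30 min, then washed, crosslinked with 0.1% formaldehyde, proximity-ligated with BsaI/T4 ligase (1 h, 37 °C), PCR-amplified and sequenced on an Illumina NextSeq500.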
# ELK1 = target: T2, ELK1 (Homo sapiens, UniProt P19419 1-428); conditions: protein: recombinant; tags: N-terminal GST; dsDNA, one strand shown
# T2 sequence: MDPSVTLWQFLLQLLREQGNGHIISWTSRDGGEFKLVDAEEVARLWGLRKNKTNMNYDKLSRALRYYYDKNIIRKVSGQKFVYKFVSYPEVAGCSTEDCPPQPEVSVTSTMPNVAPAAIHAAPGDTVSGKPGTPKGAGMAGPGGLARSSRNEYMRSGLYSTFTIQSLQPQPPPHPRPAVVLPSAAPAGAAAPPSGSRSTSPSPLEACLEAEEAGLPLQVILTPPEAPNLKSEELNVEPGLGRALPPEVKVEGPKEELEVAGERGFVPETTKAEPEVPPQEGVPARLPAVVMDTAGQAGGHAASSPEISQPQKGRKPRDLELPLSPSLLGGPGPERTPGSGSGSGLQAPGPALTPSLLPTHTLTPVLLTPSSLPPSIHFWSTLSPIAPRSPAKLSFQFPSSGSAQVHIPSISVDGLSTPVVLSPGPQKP
# How it was run: as §1
# GABPA = target: T3, GABPA (Homo sapiens, UniProt Q06546 1-454); conditions: protein: recombinant; tags: N-terminal GST; dsDNA, one strand shown
# T3 sequence: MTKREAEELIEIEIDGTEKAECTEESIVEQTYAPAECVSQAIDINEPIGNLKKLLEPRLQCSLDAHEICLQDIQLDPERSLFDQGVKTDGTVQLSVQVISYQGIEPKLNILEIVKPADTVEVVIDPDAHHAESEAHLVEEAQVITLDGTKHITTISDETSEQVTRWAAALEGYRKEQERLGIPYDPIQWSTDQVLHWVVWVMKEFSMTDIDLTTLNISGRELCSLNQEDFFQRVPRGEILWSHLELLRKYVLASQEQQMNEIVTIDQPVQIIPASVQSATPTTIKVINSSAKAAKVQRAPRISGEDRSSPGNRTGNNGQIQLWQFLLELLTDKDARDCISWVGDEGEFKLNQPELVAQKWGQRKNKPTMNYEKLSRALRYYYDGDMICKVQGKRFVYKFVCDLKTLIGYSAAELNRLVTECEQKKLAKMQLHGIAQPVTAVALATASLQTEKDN
# How it was run: as §1
# ERG = target: T4, ERG (Homo sapiens, UniProt P11308 1-479); conditions: protein: recombinant; tags: N-terminal GST; dsDNA, one strand shown
# T4 sequence: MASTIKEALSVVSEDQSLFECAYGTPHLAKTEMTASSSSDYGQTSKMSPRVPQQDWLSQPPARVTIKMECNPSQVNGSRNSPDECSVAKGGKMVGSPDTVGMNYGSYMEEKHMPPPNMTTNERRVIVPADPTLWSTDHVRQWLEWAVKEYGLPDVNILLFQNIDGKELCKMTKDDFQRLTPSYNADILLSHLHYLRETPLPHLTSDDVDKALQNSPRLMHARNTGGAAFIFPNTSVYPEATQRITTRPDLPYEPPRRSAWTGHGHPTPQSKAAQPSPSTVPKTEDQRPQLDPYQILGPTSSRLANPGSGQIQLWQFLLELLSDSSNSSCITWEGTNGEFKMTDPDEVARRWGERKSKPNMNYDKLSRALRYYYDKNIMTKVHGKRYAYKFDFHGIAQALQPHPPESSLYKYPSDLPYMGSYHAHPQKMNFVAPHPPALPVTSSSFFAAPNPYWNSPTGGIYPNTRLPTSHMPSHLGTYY
# How it was run: as §1
# ELF1 = ELF1 (Homo sapiens, UniProt P32519 1-619); conditions: protein: recombinant; tags: N-terminal GST; dsDNA, one strand shown
# How it was run: as §1
# EHF = target: T5, EHF (Homo sapiens, UniProt Q9NZC4 1-300); conditions: protein: recombinant; tags: N-terminal GST; dsDNA, one strand shown
# T5 sequence: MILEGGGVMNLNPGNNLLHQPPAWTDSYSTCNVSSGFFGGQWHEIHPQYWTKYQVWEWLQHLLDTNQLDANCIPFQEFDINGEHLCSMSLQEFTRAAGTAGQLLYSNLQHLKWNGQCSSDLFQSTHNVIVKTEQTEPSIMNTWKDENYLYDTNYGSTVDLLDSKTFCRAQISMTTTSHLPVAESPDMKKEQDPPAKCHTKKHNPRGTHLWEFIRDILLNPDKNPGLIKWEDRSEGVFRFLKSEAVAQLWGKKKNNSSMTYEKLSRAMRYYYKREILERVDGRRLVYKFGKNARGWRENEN
# How it was run: as §1
# SPI1 = SPI1 (Homo sapiens, UniProt P17947 1-270); conditions: protein: recombinant; tags: N-terminal GST; dsDNA, one strand shown
# How it was run: as §1
# SPIB = SPIB (Homo sapiens, UniProt Q01892 1-262); conditions: protein: recombinant; tags: N-terminal GST; dsDNA, one strand shown
# How it was run: as §1
# ELK3 = target: T6, ELK3 (Homo sapiens, UniProt P41970 1-407); conditions: protein: recombinant; tags: N-terminal GST; dsDNA, one strand shown
# T6 sequence: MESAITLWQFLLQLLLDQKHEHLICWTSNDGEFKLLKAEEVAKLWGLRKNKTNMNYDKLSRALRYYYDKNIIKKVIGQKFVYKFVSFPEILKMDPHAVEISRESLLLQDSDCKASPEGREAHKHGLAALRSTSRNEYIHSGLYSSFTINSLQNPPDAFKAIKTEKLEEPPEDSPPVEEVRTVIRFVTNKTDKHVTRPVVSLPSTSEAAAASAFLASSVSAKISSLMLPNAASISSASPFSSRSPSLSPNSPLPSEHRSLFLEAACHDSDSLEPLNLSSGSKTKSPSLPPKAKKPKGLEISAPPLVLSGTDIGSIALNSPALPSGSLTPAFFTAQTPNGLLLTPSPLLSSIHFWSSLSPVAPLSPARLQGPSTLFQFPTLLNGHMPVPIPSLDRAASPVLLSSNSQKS
# How it was run: as §1
# FEV = target: T7, FEV (Homo sapiens, UniProt Q99581 1-238); conditions: protein: recombinant; tags: N-terminal GST; dsDNA, one strand shown
# T7 sequence: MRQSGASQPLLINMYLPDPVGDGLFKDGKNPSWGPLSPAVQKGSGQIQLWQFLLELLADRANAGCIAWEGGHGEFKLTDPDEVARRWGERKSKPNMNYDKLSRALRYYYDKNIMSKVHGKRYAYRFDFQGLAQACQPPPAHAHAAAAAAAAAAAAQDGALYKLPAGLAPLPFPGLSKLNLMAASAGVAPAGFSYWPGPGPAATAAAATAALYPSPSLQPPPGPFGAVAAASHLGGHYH
# How it was run: as §1
# ETV5 = ETV5 (Homo sapiens, UniProt P41161 1-510); conditions: protein: recombinant; tags: N-terminal GST; dsDNA, one strand shown
# How it was run: as §1
# HSF1 = HSF1 (Homo sapiens, UniProt Q00613 1-529); conditions: protein: recombinant; tags: N-terminal GST; chain copies: 3; dsDNA, one strand shown
# How it was run: as §1
# SPIC = target: T8, SPIC (Homo sapiens, UniProt Q8N5J4 1-248); conditions: protein: recombinant; tags: N-terminal GST; dsDNA, one strand shown
# T8 sequence: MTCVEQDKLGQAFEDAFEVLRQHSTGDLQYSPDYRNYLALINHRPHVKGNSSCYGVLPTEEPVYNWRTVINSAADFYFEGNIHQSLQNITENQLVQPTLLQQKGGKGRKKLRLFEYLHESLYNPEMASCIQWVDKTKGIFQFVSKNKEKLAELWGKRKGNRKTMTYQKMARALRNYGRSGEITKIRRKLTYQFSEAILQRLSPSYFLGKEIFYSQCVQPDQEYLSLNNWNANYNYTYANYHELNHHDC
# How it was run: as §1
# ELF4 = ELF4 (Homo sapiens, UniProt Q99607 1-663); conditions: protein: recombinant; tags: N-terminal GST; dsDNA, one strand shown
# How it was run: as §1
# ELK4 = target: T9, ELK4 (Homo sapiens, UniProt P28324-2 1-405); conditions: protein: recombinant; tags: N-terminal GST; dsDNA, one strand shown
# T9 sequence: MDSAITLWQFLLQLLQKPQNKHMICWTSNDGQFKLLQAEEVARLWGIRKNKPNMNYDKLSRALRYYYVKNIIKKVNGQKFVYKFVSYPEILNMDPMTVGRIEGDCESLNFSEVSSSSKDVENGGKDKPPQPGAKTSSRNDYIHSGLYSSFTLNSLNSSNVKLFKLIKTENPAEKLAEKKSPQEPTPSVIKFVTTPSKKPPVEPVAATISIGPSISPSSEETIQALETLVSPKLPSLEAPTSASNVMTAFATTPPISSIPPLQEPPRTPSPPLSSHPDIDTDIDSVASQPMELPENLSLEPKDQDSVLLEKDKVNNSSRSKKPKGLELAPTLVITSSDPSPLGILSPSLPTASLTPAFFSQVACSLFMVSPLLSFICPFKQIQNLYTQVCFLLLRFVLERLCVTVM
# How it was run: as §1
# ETV2 = target: T10, ETV2 (Homo sapiens, UniProt O00321 1-342); conditions: protein: recombinant; tags: N-terminal GST; dsDNA, one strand shown
# T10 sequence: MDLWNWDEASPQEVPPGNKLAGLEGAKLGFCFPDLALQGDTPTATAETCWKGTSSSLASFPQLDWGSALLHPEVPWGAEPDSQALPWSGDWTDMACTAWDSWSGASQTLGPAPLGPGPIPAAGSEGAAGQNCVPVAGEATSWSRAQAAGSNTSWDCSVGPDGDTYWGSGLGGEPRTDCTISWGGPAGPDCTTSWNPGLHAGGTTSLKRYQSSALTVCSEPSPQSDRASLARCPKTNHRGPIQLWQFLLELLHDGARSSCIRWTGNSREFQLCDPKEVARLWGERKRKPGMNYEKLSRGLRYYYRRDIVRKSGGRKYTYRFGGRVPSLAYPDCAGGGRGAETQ
# How it was run: as §1
# ELF3 = target: T11, ELF3 (Homo sapiens, UniProt P78545 1-371); conditions: protein: recombinant; tags: N-terminal GST; dsDNA, one strand shown
# T11 sequence: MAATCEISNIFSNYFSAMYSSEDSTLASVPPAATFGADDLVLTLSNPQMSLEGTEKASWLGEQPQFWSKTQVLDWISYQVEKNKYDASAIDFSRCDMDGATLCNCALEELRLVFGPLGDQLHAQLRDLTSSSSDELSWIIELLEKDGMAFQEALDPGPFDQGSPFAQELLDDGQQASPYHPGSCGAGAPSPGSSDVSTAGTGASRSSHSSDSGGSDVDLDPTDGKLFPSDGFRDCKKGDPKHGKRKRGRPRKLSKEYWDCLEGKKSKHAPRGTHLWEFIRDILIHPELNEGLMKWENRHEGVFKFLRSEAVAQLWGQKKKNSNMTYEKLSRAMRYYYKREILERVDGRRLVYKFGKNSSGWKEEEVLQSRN
# How it was run: as §1
# CRX = CRX (Homo sapiens, UniProt O43186 1-299); conditions: protein: recombinant; tags: N-terminal GST; dsDNA, one strand shown
# How it was run: as §1
# ETV1 = ETV1 (Homo sapiens, UniProt P50549 1-477); conditions: protein: recombinant; tags: N-terminal GST; dsDNA, one strand shown
# How it was run: as §1
# Chain of ETV1 (P50549 whole entry): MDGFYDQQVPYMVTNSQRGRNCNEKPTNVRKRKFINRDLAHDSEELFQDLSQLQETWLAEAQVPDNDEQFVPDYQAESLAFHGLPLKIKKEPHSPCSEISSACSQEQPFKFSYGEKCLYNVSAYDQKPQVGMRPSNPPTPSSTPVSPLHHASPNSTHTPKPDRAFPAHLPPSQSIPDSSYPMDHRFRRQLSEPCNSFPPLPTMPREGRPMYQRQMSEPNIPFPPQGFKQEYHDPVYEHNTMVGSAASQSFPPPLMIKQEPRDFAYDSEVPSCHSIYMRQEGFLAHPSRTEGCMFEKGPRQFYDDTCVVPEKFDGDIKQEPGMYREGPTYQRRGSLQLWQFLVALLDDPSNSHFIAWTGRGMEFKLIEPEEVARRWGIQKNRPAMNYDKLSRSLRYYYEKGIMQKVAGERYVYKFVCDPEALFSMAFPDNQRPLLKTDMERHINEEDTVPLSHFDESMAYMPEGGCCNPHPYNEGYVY
# Chain of SPIB (Q01892 whole entry): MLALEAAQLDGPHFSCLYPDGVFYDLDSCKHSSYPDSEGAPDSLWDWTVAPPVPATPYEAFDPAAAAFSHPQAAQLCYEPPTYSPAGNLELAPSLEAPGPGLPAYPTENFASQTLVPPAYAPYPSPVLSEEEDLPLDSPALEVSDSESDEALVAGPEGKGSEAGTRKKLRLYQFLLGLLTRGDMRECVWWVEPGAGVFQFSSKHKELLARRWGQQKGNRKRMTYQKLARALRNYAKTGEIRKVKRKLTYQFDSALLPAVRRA
# Chain of ELF1 (P32519 whole entry): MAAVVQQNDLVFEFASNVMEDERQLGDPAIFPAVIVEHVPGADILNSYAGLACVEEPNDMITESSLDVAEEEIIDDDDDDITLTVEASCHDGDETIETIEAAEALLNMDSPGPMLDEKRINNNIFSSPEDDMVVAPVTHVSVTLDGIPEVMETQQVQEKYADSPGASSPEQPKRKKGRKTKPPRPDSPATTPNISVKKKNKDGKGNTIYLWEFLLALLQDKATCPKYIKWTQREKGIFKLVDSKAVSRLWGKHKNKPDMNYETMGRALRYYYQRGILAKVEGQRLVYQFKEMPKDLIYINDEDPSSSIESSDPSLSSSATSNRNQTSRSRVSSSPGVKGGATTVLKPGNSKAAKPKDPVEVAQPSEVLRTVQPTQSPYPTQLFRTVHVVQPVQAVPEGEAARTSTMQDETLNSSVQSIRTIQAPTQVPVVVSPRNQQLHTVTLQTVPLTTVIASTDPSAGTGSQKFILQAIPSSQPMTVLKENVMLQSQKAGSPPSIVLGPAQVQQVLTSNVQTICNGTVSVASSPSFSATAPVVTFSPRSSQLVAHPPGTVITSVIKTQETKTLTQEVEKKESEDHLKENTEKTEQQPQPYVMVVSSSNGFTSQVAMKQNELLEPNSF
# Chain of ETV5 (P41161 whole entry): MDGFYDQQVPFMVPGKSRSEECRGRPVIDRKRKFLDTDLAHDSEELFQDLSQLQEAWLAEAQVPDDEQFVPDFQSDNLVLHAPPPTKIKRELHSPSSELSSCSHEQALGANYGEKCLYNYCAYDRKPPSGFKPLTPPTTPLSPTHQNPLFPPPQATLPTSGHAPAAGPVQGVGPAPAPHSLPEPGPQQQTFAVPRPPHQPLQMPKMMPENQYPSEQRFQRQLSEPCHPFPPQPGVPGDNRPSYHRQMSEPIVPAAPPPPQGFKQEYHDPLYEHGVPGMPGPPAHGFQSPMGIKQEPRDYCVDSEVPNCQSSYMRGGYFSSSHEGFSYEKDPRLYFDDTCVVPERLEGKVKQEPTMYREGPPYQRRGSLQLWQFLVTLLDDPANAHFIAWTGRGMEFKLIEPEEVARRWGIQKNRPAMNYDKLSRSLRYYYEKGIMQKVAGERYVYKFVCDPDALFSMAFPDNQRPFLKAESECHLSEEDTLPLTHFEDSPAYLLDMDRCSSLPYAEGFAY
# Chain of HSF1 (Q00613 whole entry): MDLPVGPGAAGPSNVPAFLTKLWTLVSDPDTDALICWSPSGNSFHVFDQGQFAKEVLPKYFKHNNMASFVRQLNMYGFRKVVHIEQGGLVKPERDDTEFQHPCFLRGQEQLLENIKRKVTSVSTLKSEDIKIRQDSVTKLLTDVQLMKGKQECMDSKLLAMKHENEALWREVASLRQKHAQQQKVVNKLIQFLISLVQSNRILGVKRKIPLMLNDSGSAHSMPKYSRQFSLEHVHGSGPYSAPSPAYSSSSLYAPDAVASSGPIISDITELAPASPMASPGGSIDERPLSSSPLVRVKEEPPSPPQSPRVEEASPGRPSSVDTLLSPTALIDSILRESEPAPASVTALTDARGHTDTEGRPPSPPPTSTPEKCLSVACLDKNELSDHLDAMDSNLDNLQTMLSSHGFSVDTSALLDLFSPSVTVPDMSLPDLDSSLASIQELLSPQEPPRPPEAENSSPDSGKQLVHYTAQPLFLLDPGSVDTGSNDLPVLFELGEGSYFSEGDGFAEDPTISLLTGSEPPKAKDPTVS
# Chain of ELF4 (Q99607 whole entry): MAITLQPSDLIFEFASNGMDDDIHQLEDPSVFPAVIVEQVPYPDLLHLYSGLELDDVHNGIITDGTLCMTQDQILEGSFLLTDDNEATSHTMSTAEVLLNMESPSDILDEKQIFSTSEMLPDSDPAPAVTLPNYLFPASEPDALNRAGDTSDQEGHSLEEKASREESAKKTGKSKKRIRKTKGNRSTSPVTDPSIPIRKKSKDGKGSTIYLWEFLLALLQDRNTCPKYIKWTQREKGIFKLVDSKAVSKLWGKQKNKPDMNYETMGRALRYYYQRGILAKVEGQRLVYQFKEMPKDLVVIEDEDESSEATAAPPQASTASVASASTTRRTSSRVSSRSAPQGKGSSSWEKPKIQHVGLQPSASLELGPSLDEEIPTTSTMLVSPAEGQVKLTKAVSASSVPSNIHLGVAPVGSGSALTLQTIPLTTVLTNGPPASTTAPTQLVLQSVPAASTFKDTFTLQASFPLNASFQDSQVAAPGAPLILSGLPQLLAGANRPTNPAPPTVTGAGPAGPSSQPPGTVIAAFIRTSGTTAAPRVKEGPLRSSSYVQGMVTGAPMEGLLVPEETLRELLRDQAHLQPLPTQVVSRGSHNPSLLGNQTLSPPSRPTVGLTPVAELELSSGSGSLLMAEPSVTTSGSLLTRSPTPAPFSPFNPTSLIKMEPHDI
# Chain of CRX (O43186 whole entry): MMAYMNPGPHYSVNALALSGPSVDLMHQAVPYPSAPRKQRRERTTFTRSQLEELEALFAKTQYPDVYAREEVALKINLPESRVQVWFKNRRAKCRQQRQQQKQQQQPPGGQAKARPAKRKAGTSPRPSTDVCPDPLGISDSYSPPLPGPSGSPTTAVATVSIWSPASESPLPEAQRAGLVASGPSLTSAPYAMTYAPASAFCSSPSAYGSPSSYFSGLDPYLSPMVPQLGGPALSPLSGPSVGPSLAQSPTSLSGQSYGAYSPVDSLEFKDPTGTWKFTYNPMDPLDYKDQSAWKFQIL
sequence,measurement,setting,value
TCTGGT,binding signal,FLI1,"1.25 fold enrichment (6-mer frequency, TF over GST control)"
same,binding signal,ELK1,"1.29 fold enrichment (6-mer frequency, TF over GST control)"
same,binding signal,GABPA,"1.32 fold enrichment (6-mer frequency, TF over GST control)"
same,binding signal,ERG,"1.33 fold enrichment (6-mer frequency, TF over GST control)"
same,binding signal,ELF1,"1.22 fold enrichment (6-mer frequency, TF over GST control)"
same,binding signal,EHF,"1.21 fold enrichment (6-mer frequency, TF over GST control)"
same,binding signal,SPI1,"1.31 fold enrichment (6-mer frequency, TF over GST control)"
same,binding signal,SPIB,"1.21 fold enrichment (6-mer frequency, TF over GST control)"
same,binding signal,ELK3,"1.31 fold enrichment (6-mer frequency, TF over GST control)"
same,binding signal,FEV,"1.12 fold enrichment (6-mer frequency, TF over GST control)"
same,binding signal,ETV5,"1.28 fold enrichment (6-mer frequency, TF over GST control)"
same,binding signal,HSF1,"1.8 fold enrichment (6-mer frequency, TF over GST control)"
same,binding signal,SPIC,"1.38 fold enrichment (6-mer frequency, TF over GST control)"
same,binding signal,ELF4,"1.28 fold enrichment (6-mer frequency, TF over GST control)"
same,binding signal,ELK4,"1.17 fold enrichment (6-mer frequency, TF over GST control)"
same,binding signal,ETV2,"1.16 fold enrichment (6-mer frequency, TF over GST control)"
same,binding signal,ELF3,"1.34 fold enrichment (6-mer frequency, TF over GST control)"
same,binding signal,CRX,"1.33 fold enrichment (6-mer frequency, TF over GST control)"
same,binding signal,ETV1,"1.1 fold enrichment (6-mer frequency, TF over GST control)"
